Measurements from PubChem BioAssay.

These compounds were tested on Human papillomavirus type 1a E7 protein (residues 1-88) (assay: HPV1a E7 small-molecule binders, primary screen, biochemical, small-molecule microarray, residues 1-88, 635 nm (AID 1129)). Details: small-molecule microarray binding, fluorescence 635 nm; higher = more signal.

SMILES | composite z-score
C=C(COC)/C(=C/C[C@H](OC(C)=O)c1ccc(CO)o1)c1cc(C(=O)OC)ccc1OC | 0.516
O=C(NCCN1CCOCC1)C1N=C(c2ccc(OCCCO)cc2)N(c2ccccc2)O1 (stereo not given) | 1.29
COCCOC(=O)N1C(=O)[C@@]2(c3cc(C#CCCO)ccc31)[C@H](C(=O)N1CCCCCCC1)[C@H]1C(=O)O[C@H](c3ccccc3)[C@H](c3ccccc3)N1[C@@H]2c1ccc(OCCO)cc1 | 1.2
COc1cc(Br)cc(C(O)C2C=CC3C(=O)N(C)C(=O)C3N2N2CCCCC2)c1OC (stereo not given) | 0.665
C=C(C)[C@@H]1CC=C(C(O)C2C=CC3C(=O)N(C)C(=O)C3N2Nc2ccccc2)CC1 (stereo not given in full) | 1.17
O=C(N1CCCCC1)[C@]1(Cc2ccccc2)N=C(c2ccc(OCCCO)cc2)O[C@@H]1c1ccccc1 | 1.19
CC(C)c1ccc(NN2C(C(O)c3ccc(B(O)O)cc3)C=CC3C(=O)N(c4ccccc4)C(=O)C32)cc1 (stereo not given) | 1.2
C=CCNC(=O)[C@@H]1[C@H]2C(=O)O[C@H](c3ccccc3)[C@H](c3ccccc3)N2[C@H](c2ccccc2OCCO)[C@@]12C(=O)N(C(=O)OCCOC)c1ccccc12 | 1.2
CC(C)C(O)C1C=CC2C(=O)N(c3ccccc3)C(=O)C2N1Nc1ccc([N+](=O)[O-])cc1 (stereo not given) | 1.17
COC(=O)[C@@]1(Cc2ccc(OC)cc2)[C@@H]2C(=CC(=O)[C@H]2CC(=O)C(=O)N2CCCC2)CN1C(=O)c1ccccc1 | 0.882
COC(=O)[C@@]1(Cc2ccc(OC)cc2)[C@H]2c3cc(C(=O)N(C)C)n(Cc4ccc(S(C)(=O)=O)cc4)c3C[C@H]2CN1C(=O)c1ccccc1 | 1.26
COCCOC(=O)N1C(=O)[C@@]2(c3cc(C#CC4(O)CCCCCC4)ccc31)[C@H](c1ccc(OCCO)cc1)N1[C@H](c3ccccc3)[C@H](c3ccccc3)OC(=O)[C@H]1[C@@H]2C(=O)N1CCN(c2ncccn2)CC1 | 1.21
COc1ccc(C#Cc2ccc3c(c2)[C@]2(C(=O)N3)[C@H](C(=O)Nc3nc4ccccc4s3)[C@H]3C(=O)O[C@H](c4ccccc4)[C@H](c4ccccc4)N3[C@@H]2c2ccc(O)cc2)cc1 | 1.24
OCCCC1=CC(c2cccs2)N(Cc2cc3c(cc2Br)OCO3)CC1 (stereo not given) | 0.213
CCN(CC)c1ccc(N2CC=CC34O[C@@H]5C=CCCOC(=O)C5[C@H]3C(=O)N(CCCCCCO)[C@@H]4C2=O)cc1 (stereo not given in full) | 0.321
CCCCCN1CC=CC23O[C@@H]4/C=C\CCC(C)OC(=O)C4[C@H]2C(=O)N(C(C)CO)[C@@H]3C1=O (stereo not given in full) | -0.575
CC(C)OC(=O)C=C1C[C@@H](c2ccccn2)O[C@@H](c2ccccn2)O1 | -0.0007
C=CCOC(=O)[C@H]1[C@@H]2C(=O)O[C@@H](c3ccccc3)[C@@H](c3ccccc3)N2[C@@H](c2ccc(OCCOC(=O)[C@@H]3C[C@@H]4C(=O)N[C@@H](CCCCNC(C)=O)C(=O)N4[C@@H]3c3ccc(O)cc3)cc2)[C@]12C(=O)Nc1ccccc12 | 1.22

SMILES | composite z-score
Cc1nc2cc(Br)ccc2c(=O)o1 | 0.628
C=CCOC(=O)[C@H]1[C@@H]2C(=O)O[C@@H](c3ccccc3)[C@@H](c3ccccc3)N2[C@@H](c2ccc(OCCOC(=O)[C@H]3C[C@H]4C(=O)N[C@@H](CCCCNC(C)=O)C(=O)N4[C@H]3c3ccc(O)cc3)cc2)[C@]12C(=O)Nc1ccc(I)cc12 | 0.885
C=C[C@@H](COC(=O)OC(C)(C)C)N(Cc1ccc(OC)cc1)S(=O)(=O)c1ccc(Br)cc1 | 1.11
COc1ccc([Si](C)(C)[C@H]2[C@H](CCO)O[C@@]3(C(=O)N(Cc4ccc(N(C=O)c5ccccc5)cc4)c4ccccc43)[C@@H]2C)cc1 | 0.179
COCCOC(=O)N1C(=O)[C@@]2(c3cc(C#Cc4ccc(OC)cc4)ccc31)[C@H](c1ccc(OCCO)cc1)N1[C@H](c3ccccc3)[C@H](c3ccccc3)OC(=O)[C@H]1[C@@H]2C(=O)N1CCN(c2ncccn2)CC1 | 1.15
COc1ccc(C#Cc2ccc3c(c2)[C@]2(C(=O)N3)[C@H](c3ccccc3OCCO)N3[C@H](c4ccccc4)[C@H](c4ccccc4)OC(=O)[C@H]3[C@@H]2C(=O)Nc2nc3ccccc3s2)cc1 | 1.16
CCCC[C@@H]1C[C@H]1[C@@H](NC(=O)C(C)(C)C)c1ccc(C(F)(F)F)cc1 | 0.779
COC(=O)C(CC#Cc1ccc2c(c1)[C@]1(C(=O)N2)[C@H](c2ccc(OCCO)cc2)N2[C@H](c3ccccc3)[C@H](c3ccccc3)OC(=O)[C@H]2[C@@H]1C(=O)Nc1nc2ccccc2s1)C(=O)OC | 1.23
COc1ccc(CCNC(=O)[C@@]2(Sc3ccc(C)cc3)CC(=O)N(C(C)C)[C@@H]2c2ccc(CO)cc2I)cc1 | 0.178
COC(=O)[C@@]1(Cc2ccc(F)cc2)[C@H]2c3cc(C(=O)N4CCCC4)n(Cc4ccc(S(C)(=O)=O)cc4)c3C[C@H]2CN1C(=O)c1ccccc1 | 1.24
O=C1c2ccccc2[C@](Cc2ccccc2I)(C(=O)NCCN2CCOCC2)[C@H](c2ccc(CO)cc2)N1C1CCCCC1 | 1.19
COC(=O)[C@@]1(CCS(=O)(=O)c2ccccc2)N=C(c2ccc(OCCCO)cc2)O[C@H]1c1ccccc1CN=[N+]=[N-] | 1.19
COCCOC(=O)N1C(=O)[C@@]2(c3cc(C#CCNC(N)=O)ccc31)[C@H](C(=O)Nc1nc3ccccc3s1)[C@H]1C(=O)O[C@H](c3ccccc3)[C@H](c3ccccc3)N1[C@@H]2c1ccc(OCCO)cc1 | 0.669
CC(C)NC(=O)[C@@H]1c2ccccc2C(=O)N(C2Cc3ccccc3C2)[C@H]1c1ccc(CO)cc1 | 1.04
CC(C)=CCCC(C)=CC(O)C1C=CC2C(=O)N(C)C(=O)C2N1Nc1ccccc1 (stereo not given) | 1.21
[N-]=[N+]=NCc1ccccc1C[C@]1(C(=O)N2CCCCC2)N=C(c2ccc(OCCCO)cc2)O[C@H]1c1ccccc1N=[N+]=[N-] | 1.23
CCOC(=O)C[C@H]1[C@H](OC(=O)c2ccc(C(=O)c3ccccc3)cc2)[C@@H](NC(=O)CC(C)C)c2cc(OCCCO)ccc2N1C(=O)c1ccc2ccccc2n1 | 1.21
